# Measurements reported in the supplement of paper PMC6522484.
# ± gives the standard deviation of the averaged measurements.
# Tests used:
# DLD1 [1] = assay: cell viability (CellTiter-Glo) relative to plate median (fraction of plate median); higher = more viable cells; conditions: 10 µM, treatment time 24 h
# Procedure, shortened: (§1)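 Colorectal cancer cell lines carrying stably transduced lentiviral TCF/Wnt firefly luciferase reporters (7TFP or TCF4/Wnt) were plated in 384-well plates and treated 24 h later with kinase inhibitor library compounds at a final 10 µM for 24 h. Firefly luciferase or CellTiterGlo luminescence was read on parallel plates with a Tecan F500 reader. Signals were normalised per well to the plate median in webcellHTS2 (additive, no log transformation), and values are the mean of two independent replicates.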
# HCT116 [2] = assay: as above; conditions: 10 µM; treatment time 24 h; reporter: TCF4/Wnt
# Procedure, shortened: as §1
# SW480 [3] = assay: as above; conditions: 10 µM; treatment time 24 h; reporter: 7TFP
# Procedure, shortened: as §1
# DLD1 [4] = assay: TCF/Wnt firefly luciferase reporter signal relative to plate median (fraction of plate median); higher = higher Wnt reporter signal; conditions: 10 µM, treatment time 24 h
# Procedure, shortened: as §1
# HCT116 [5] = assay: as above; conditions: 10 µM; treatment time 24 h; reporter: TCF4/Wnt
# Procedure, shortened: as §1
# SW480 [6] = assay: as above; conditions: 10 µM; treatment time 24 h; reporter: 7TFP
# Procedure, shortened: as §1
SMILES,cell viability (DLD1 [1]; reporter: 7TFP),cell viability (DLD1 [1]; reporter: TCF4/Wnt),cell viability (HCT116 [2]),cell viability (SW480 [3]),TCF/Wnt firefly luciferase reporter signal (DLD1 [4]; reporter: 7TFP),TCF/Wnt firefly luciferase reporter signal (DLD1 [4]; reporter: TCF4/Wnt),TCF/Wnt firefly luciferase reporter signal (HCT116 [5]),TCF/Wnt firefly luciferase reporter signal (SW480 [6])
C[C@@H]1CN(CC(=O)Nc2ccc3c(c2)Cc2cccc(-c4cc(=O)cc(N5CCOCC5)o4)c2S3)C[C@H](C)O1,0.7975 ± 0.00071,0.878 ± 0.043,0.957 ± 0.012,0.952 ± 0.058,1.3 ± 0.092,1.32 ± 0.11,1.33 ± 0.66,1.23 ± 0.071
COC(=O)c1ccc2c(C(=Nc3ccc(N(C)C(=O)CN4CCN(C)CC4)cc3)c3ccccc3)c(O)[nH]c2c1 [BIBF1120 (Vargatef)],1.21 ± 0.18,1.04 ± 0.014,1.06 ± 0.028,1.125 ± 0.0071,1.35 ± 0.035,1.03 ± 0.18,0.749 ± 0.54,0.895 ± 0.53
COc1cc2nccc(Oc3ccc(NC(=O)NC4CC4)c(Cl)c3)c2cc1C(N)=O [E7080 (Lenvatinib)],1.07 ± 0.085,0.932 ± 0.069,1.06 ± 0.11,0.966 ± 0.062,1.44 ± 0.078,1.2 ± 0.05,1.31 ± 0.3,0.927 ± 0.34
O=c1c(O)c(-c2ccc(O)c(O)c2)oc2cc(O)cc(O)c12 [Quercetin (Sophoretin)],1.19 ± 0.035,1.02 ± 0.046,1.23 ± 0.092,0.92 ± 0.013,1.07 ± 0.014,1.04 ± 0.035,1.16 ± 0.071,0.978 ± 0.073
O=C1NC(=O)/C(=C/c2ccc3c(c2)OC(F)(F)O3)S1,1.285 ± 0.0071,1.09 ± 0.021,1.15 ± 0.13,0.882 ± 0.034,0.944 ± 0.35,1.06 ± 0.24,1.18 ± 0.22,1.03 ± 0.21
Nc1cccc(-c2cc3c(Oc4cccc(O)c4)ncnc3[nH]2)c1,1.17 ± 0.085,1.06 ± 0.078,1.05 ± 0.028,0.92 ± 0.018,0.961 ± 0.098,1.01 ± 0.014,1.28 ± 0.085,0.966 ± 0.04
CN1CCN(c2nc(C3=C(c4c[nH]c5ccccc45)C(=O)NC3=O)c3ccccc3n2)CC1 [Sotrastaurin (AEB071)],1.08 ± 0.092,1.045 ± 0.0071,1.03 ± 0.13,0.914 ± 0.1,1.54 ± 0.05,1.52 ± 0.28,1.33 ± 0.83,0.983 ± 0.63
Cc1ccc([N+](=O)[O-])cc1S(=O)(=O)N(C)/N=C/c1cnc2ccc(Br)cn12,0.887 ± 0.097,1.07 ± 0.078,0.763 ± 0.23,1.13 ± 0.11,0.358 ± 0.074,0.239 ± 0.0014,0.155 ± 0.059,0.53 ± 0.24
Cn1cc(-c2ccc3nnc(Sc4ccc5ncccc5c4)n3n2)cn1,0.983 ± 0.016,0.9215 ± 0.0078,1.07 ± 0.05,0.862 ± 0.014,1.12 ± 0.16,1.19 ± 0.042,1.41 ± 0.17,1.02 ± 0.052
Nc1nc(Nc2ccc(S(N)(=O)=O)cc2)nn1C(=O)c1c(F)cccc1F,1.01 ± 0.14,1.05 ± 0.076,0.71 ± 0.11,1.24 ± 0.071,0.811 ± 0.057,1.59 ± 0.69,0.284 ± 0.018,1.09 ± 0.13
CCC(=O)N1CCN(c2ccc(-n3c(=O)ccc4cnc5ccc(-c6cnc7ccccc7c6)cc5c43)cc2C(F)(F)F)CC1 [Torin 1],0.914 ± 0.16,0.97 ± 0.013,0.827 ± 0.045,1.17 ± 0.11,0.252 ± 0.044,0.311 ± 0.049,0.44 ± 0.096,0.66 ± 0.14
CNC(=O)c1cccc(-c2ccc3c(N4CCOC[C@@H]4C)nc(N4CCOC[C@@H]4C)nc3n2)c1,0.9035 ± 0.0064,0.874 ± 0.045,0.794 ± 0.055,1.07,0.328 ± 0.086,0.487 ± 0.073,0.549 ± 0.09,0.629 ± 0.35
O=C(NC1CCNCC1)c1n[nH]cc1NC(=O)c1c(Cl)cccc1Cl,1.16 ± 0.33,1.16 ± 0.18,0.793 ± 0.16,1.31 ± 0.17,0.517 ± 0.1,0.797 ± 0.67,0.226 ± 0.018,0.798 ± 0.074
COc1ccc(-c2ccc3c(N4CCOCC4)nc(N4C[C@@H](C)O[C@@H](C)C4)nc3n2)cc1CO,0.938 ± 0.074,0.878 ± 0.041,0.842 ± 0.076,1.18 ± 0.021,0.392 ± 0.059,0.597 ± 0.019,0.432 ± 0.24,0.812 ± 0.29
"Cc1cc(Nc2cc(N3CCN(C)CC3)nc(Sc3ccc(NC(=O)C4CC4)cc3)n2)n[nH]1 [VX-680 (MK-0457, Tozasertib)]",1.12 ± 0.18,0.975 ± 0.078,1.02 ± 0.028,1.16 ± 0.021,0.773 ± 0.0014,0.776 ± 0.057,1.56 ± 0.13,1.11 ± 0.23
COc1ccc2c3n(c(=NC(=O)c4cccnc4)nc2c1OC)CCN3,1.005 ± 0.0071,0.944 ± 0.026,0.958 ± 0.028,1.04 ± 0.042,0.858 ± 0.13,1.05 ± 0.1,1.12 ± 0.13,0.67 ± 0.33
Cc1cc(C(=O)NOCCO)c(Nc2ccc(I)cc2F)n(C)c1=O,1.19 ± 0.042,1.15 ± 0.042,0.889 ± 0.075,1.105 ± 0.0071,1.635 ± 0.0071,1.58 ± 0.25,1.17 ± 0.13,1.89 ± 0.22
COc1cc2ncnc(Nc3cccc(Cl)c3)c2cc1OC [AG-1478 (Tyrphostin AG-1478)],0.949 ± 0.059,1 ± 0.053,1.12 ± 0.014,0.9395 ± 0.005,0.847 ± 0.03,0.75 ± 0.1,1.015 ± 0.0071,0.962 ± 0.054
O=C1NC(=O)C(=Cc2ccc(-c3ccc(F)cc3)o2)S1 (stereo in doubt),1.08 ± 0.11,1.11 ± 0.064,1.09 ± 0.11,0.937 ± 0.1,1.25 ± 0.021,1.55 ± 0.16,1.29 ± 0.38,1.1 ± 0.13
C=CC(=O)Nc1cccc(Oc2nc(Nc3ccc(N4CCN(C)CC4)cc3)ncc2Cl)c1,0.968 ± 0.045,1.045 ± 0.0071,0.894 ± 0.16,1.07 ± 0.085,0.79 ± 0.067,0.969 ± 0.12,1.18 ± 0.42,0.834 ± 0.39
O=C(NCCCNc1nc(Nc2cccc(NC(=O)N3CCCC3)c2)ncc1I)c1cccs1,0.966 ± 0.19,0.97 ± 0.21,0.817 ± 0.6,1.06 ± 0.14,0.81 ± 0.0057,0.882 ± 0.32,1.06 ± 1.1,1.06 ± 0.021
COC(=O)Nc1ccc(-c2nc(N3CCOCC3)c3cnn(C4CCN(Cc5cccnc5)CC4)c3n2)cc1,0.796 ± 0.069,0.872 ± 0.036,0.759 ± 0.059,1.055 ± 0.0071,0.372 ± 0.064,0.632 ± 0.04,0.595 ± 0.068,0.765 ± 0.066
